About 79,000 compounds went through this panel and 15% of them were active in at least one assay; those are over-represented in the sample as a whole. Cut-off read from the data, not from the text of the source: active = growth inhibition above about 70%; inactive = the rest.
Tests used:
[1] = NCI Yeast Anticancer Drug Screen. Data for the rad50 strain (AID 155);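 note: 0% = growth of vehicle-only cultures of the same strain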; settings: S. cerevisiae rad50 strain growth inhibition; at 50.0 µM; active compounds read high
Method in brief: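 Vehicle-treated cultures provide the reference for the growth inhibition reported for compound-exposed, repair-deficient yeast.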

[2] = NCI Yeast Anticancer Drug Screen. Data for the mec2-1 strain (AID 157); settings: S. cerevisiae mec2-1 strain, at 50.0 µM, active compounds read high
Method in brief: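 Each compound was tested on mec2-1 yeast, a strain altered in DNA damage repair or cell cycle control. Growth inhibition is reported relative to vehicle.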

[3] = NCI Yeast Anticancer Drug Screen. Data for the sgs1 mgt1 strain (AID 161);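 note: 0% = growth of cultures given vehicle only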; settings: S. cerevisiae sgs1 mgt1 strain, at 50.0 µM, active compounds read high
Method in brief: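 Read-out: growth inhibition vs vehicle controls. Cells: mutant yeast strain deficient in DNA damage repair.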

[4] = NCI Yeast Anticancer Drug Screen. Data for the cln2 rad14 strain (AID 165);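 note: 0% = growth equal to vehicle treated cultures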; settings: S. cerevisiae cln2 rad14 strain, at 50.0 µM, active compounds read high
Method in brief: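 Test compounds were added to cln2 rad14 yeast cultures; inhibition of growth was then determined by comparison with vehicle treatment.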

[5] = NCI Yeast Anticancer Drug Screen. Data for the bub3 strain (AID 167); settings: S. cerevisiae bub3 mutant strain, at 50.0 µM, active compounds read high
Method in brief: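 Mutant yeast screening strain plus compound; vehicle-treated cultures serve as the 0% inhibition reference.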

[6] = NCI Yeast Anticancer Drug Screen. Data for the mlh1 rad18 strain (AID 175); settings: S. cerevisiae mlh1 rad18 strain growth inhibition; at 50.0 µM; active compounds read high
Method in brief: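 Inhibition values reflect reduced growth of mutant yeast versus vehicle-treated controls following compound exposure; the mutations affect DNA damage repair.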

Measured: growth inhibition

Oc1c(CN2CCOCC2)cc(CN2CCOCC2)cc1CN1CCOCC1
inactive: [1] 7.7% | [2] 0.5% | [3] -5.4% | [4] 2.2% | [5] 6.6% | [6] 6.55%

Cc1ccc2nc(-c3ccc4nc(-c5ccc(N=Nc6ccc(-c7nc8ccc(-c9nc%10ccc(C)c(S(=O)(=O)O)c%10s9)cc8s7)cc6)cc5)sc4c3)sc2c1S(=O)(=O)O
inactive: [1] 12.7% | [2] -13% | [3] 21.4% | [4] -0.3% | [5] -3.2% | [6] -26.9%

O=C(O)CC1CCCNC1 (stereo not given)
inactive: [1] -11.3% | [2] 1.95% | [3] -13.7% | [4] -18.6% | [5] -16% | [6] -16.3%

CC1(C)OC[C@@H](O)[C@H](C#N)CO1
inactive: [1] 17.6% | [2] 27.6% | [3] 3.75% | [4] 19.6% | [5] -0.95% | [6] -18.1%

O=C(CCCN1CCC2(CC1)NC(=O)c1ccccc1O2)c1ccc(F)cc1
inactive: [1] 23.6% | [2] 10.6% | [3] 55.5% | [4] 48.9% | [5] 36.8% | [6] 21.7%

O=c1cc(-c2cccc(OC(F)(F)F)c2)[nH]c2cc3c(cc12)OCO3
inactive: [1] -6.25% | [2] 2.75% | [3] -5.05% | [4] 13.8% | [5] 19.7% | [6] -24.2%

O=C(O)C12C3CCC(C3)C1(C(=O)O)C1CCC2C1 (stereo not given)
inactive: [1] -13.3% | [2] -13.9% | [3] -14.4% | [4] 24.3% | [5] -0.65% | [6] -12.2%

N[C@H](CCC(=O)NCP(=O)(O)O)C(=O)O
inactive: [1] -43.7% | [2] -42.6% | [3] -44.7% | [4] -7.1% | [5] -10.8% | [6] -41.1%

CCCCCCCCCCCCCCCC(=O)ON1C(=S)NC(C)(c2ccccc2)C1=S (stereo not given)
inactive: [1] -0.65% | [2] 5.45% | [3] 9.15% | [4] -4.05% | [5] 13.4% | [6] -17.6%

C/C(CC(O)(C(F)(F)F)C(F)(F)F)=N\NC(N)=O
inactive: [1] -38.5% | [2] -44.5% | [3] -22.5% | [4] -1.45% | [5] -5.35% | [6] -15.8%

O=C(O)CC(Cc1ccccc1)C(=O)O (stereo not given)
inactive: [1] 1% | [2] -3.45% | [3] -26.1% | [4] -17.8% | [5] -31.9% | [6] 2.05%

CCCNC(=O)/C=C/C(=O)NCCC
inactive: [1] 8.55% | [2] -0.8% | [3] -1.55% | [4] -43.2% | [5] -6% | [6] 4.1%

CCOC(=O)C(NC(C)=O)C(O)c1ccc(Cl)cc1Cl (stereo not given)
inactive: [1] 18.4% | [2] 3.4% | [3] 0.05% | [4] -45.9% | [5] -9.4% | [6] 19.7%

Clc1ccc(CCc2ccncn2)c(Cl)c1
inactive: [1] 17.5% | [2] 16.1% | [3] 5.7% | [4] 17.7% | [5] 14.7% | [6] 51.6%

CCC(C)OC(=O)C1C(=O)CC(c2ccccc2)C1c1ccccc1 (stereo not given)
inactive: [1] -2.2% | [2] -8.4% | [3] -4.8% | [4] -1.45% | [5] 3.4% | [6] -6.35%

CCOC(=O)C1CC(=O)NC(N)=N1 (stereo not given)
inactive: [1] -12.6% | [2] -29.4% | [3] -13.6% | [4] -7.95% | [5] -8.2% | [6] -14.2%

NC(=O)C(=CNC(=S)Nc1ccc(Cl)c(Cl)c1)C(N)=O
inactive: [1] 8.6% | [2] -3.75% | [3] 18.4% | [4] 27.3% | [5] 2.05% | [6] 3.9%

C=CCOc1ccc(C2CCCCC2)cc1
inactive: [1] 42% | [2] 16.9% | [3] 20.5% | [4] 11.6% | [5] -2.75% | [6] 18.3%

c1ccc(C2OC3C4COC(O4)C3O2)cc1 (stereo not given)
inactive: [1] -24.7% | [2] -19.9% | [3] -15.4% | [4] -19.1% | [5] -1.75% | [6] -9.7%

CC(=O)Nc1ccc(/C=c2\sc3nnc(CCC(=O)Nc4ccccc4Cl)n3c2=O)cc1
inactive: [1] -16.4% | [2] -17.7% | [3] -20.1% | [4] 7.6% | [5] 7.1% | [6] -9.55%

Source: PubChem BioAssay (NCI)
